In PMC12864922, “TDP-43 directly inhibits mRNA accumulation in neurites through modulation of mRNA stability”:
Substitutions are numbered along the chain they refer to. Whole data set: some 9,900 sequences, median “r (bound/input frequency ratio)” near 0.7, cut for the highest 2% near 6.5. The full list was thinned out, with the highest values kept by preference.

B1: ENSMUSG00000031028.245|Tub (ssRNA)
RNA: GGGAGUUCUACAGUCCGACGAUCGCUUCGAUAUCCGCAUGCUAGCCCUCCAUUGGGAUGGCACCACUCAUCUGGUGGGCUUGGGAACUCCAAGCUCUUGCCUGUGUGCCAUCUGUGAGAAGCUUCUUGGAGCUGAGACACCAGAGGGAAGCAAAGAGCAUUUAGACAUUGCUUUUUGCUUUGAAAUAGAUAUGUUUGGAAACGCUAAGUAGAAGUUUAAAAAGUAGAGUCAUGUAGAGUCAUGCUUUGAAUAUGUGGGUCAUGCUUUAGAUAUGAAGAGGCUAUGCAGGUAAGGAGGCUGGAUCUCUUGCGGUCGCACUAGUGUGGAAUUCUCGGGUGUCAAGG
B2: ENSMUSG00000028439.189|Fam219a|1:11;21:28 (ssRNA)
RNA: GGGAGUUCUACAGUCCGACGAUCGCUUCGAUAUCCGCAUGCUAACACACACACAUGUACCCGACACACACAUGAGCCUAUCUGUCCAGGGAACCAGAUUGGUGUCCGAGAUGAGGAAAUGGCUGUGGCCUGGGAAAUCAGUGAGAGGCCGCUUGGGAAUGAGAAUGCAGUGGACUGAAAGCACAGCCUGGCCAUCUGGAACCUGGGUUCUGGUCCCAGCCUCGGCAUUCUCCCUGAGCUCCUAAGCAAUUCCCAGGCUUCUCUAGGGCUUCAGUUCUCACAACUGGAAAAUAAAGAGUAGCUGCUCUUGCGGUCGCACUAGUGUGGAAUUCUCGGGUGUCAAGG
B3: ENSMUSG00000031028.94|Tub (ssRNA)
RNA: GGGAGUUCUACAGUCCGACGAUCGCUUCGAUAUCCGCAUGCUAAGCUCUGGUGGUCAGCAGAAAGCACUCCCACUUCAAAAGGGCCCAUUAGGCCCAAAGGGGGUUAGGAGUGGUAGGGAUAGGUGCGUGGCAGGUCCCUGCUAGGAUUGCAGGGGCCUGGCCAUGUGUAUUAGCUGGAGGCUUAGAAUGCUAGCUCAUUUGUUGCUACAGAUUUGCCCAGUGCUUGCACACGUAAGAACCCAGCUCUCAAGGCCAAAUAUCUGAGUGGAUGGGGAUGAUAGGAGUCAUCCAGUAGACUCCCUCUCUUGCGGUCGCACUAGUGUGGAAUUCUCGGGUGUCAAGG
B4: ENSMUSG00000058297.426|Spock2 (ssRNA)
RNA: GGGAGUUCUACAGUCCGACGAUCGCUUCGAUAUCCGCAUGCUAGUGGCAGGCCCCAGGGGUCCAGAAGUUUGUCCCUCUCUAAAACGCUCCCCACCCCAUACUGCUUUUCACCCCACUGAGACCGAGUCCCACAAAGGUAGGCAGAACAGCUGUUCCUGGUGGGGCUGAAGGUUCCCAAGUAGCUUCUAGUUAAGCAAGCUUCGUGUUUCCUCAGGAGCAAGGUCACACAGGUCAGAUUAUUGUCGGUCCUGCGGGCCUCAUCCUUGAAUAAGCUGCCUGCCCAGUUCCUCCAUCCGUGUUCCCUCUUGCGGUCGCACUAGUGUGGAAUUCUCGGGUGUCAAGG
B5: ENSMUSG00000061578.1448|Ksr2 (ssRNA)
RNA: GGGAGUUCUACAGUCCGACGAUCGCUUCGAUAUCCGCAUGCUAUAGGUAGGUAUAUAAAUGGAUGGAUGGGUGAUGGAUGGGUAAAUGAAUGGAUAGGUAUGUGAAUGAAUGGAUGAUGGAUGAAUGGAUGGGUAGGUGGGUAGAUAGGUAUAUGAAUGAAUGGAUGAAUGGAUGGGUGAAUGGAUGGAUAGGUAUGUGAAUAAAUGGAUGGAUGGAUGGAUUGAUUUGUGAAUGAAUGGAUGAAUGGAUGGGUAGGUGGGUGGAUGCAUAGGCAAGUAGAUGAAUGAAUAUGUGGGUAGAAGCUCUUGCGGUCGCACUAGUGUGGAAUUCUCGGGUGUCAAGG
B6: ENSMUSG00000061578.1439|Ksr2 (ssRNA)
RNA: GGGAGUUCUACAGUCCGACGAUCGCUUCGAUAUCCGCAUGCUAUUGAUUUAGAUGCCAAUCAGGAAGGCAAGUAGGAUGGAUGGAUGAGUGAGUGGAUAGGUAGGUAUAUAAAUGGAUGGAUGGGUGAUGGAUGGGUAAAUGAAUGGAUAGGUAUGUGAAUGAAUGGAUGAUGGAUGAAUGGAUGGGUAGGUGGGUAGAUAGGUAUAUGAAUGAAUGGAUGAAUGGAUGGGUGAAUGGAUGGAUAGGUAUGUGAAUAAAUGGAUGGAUGGAUGGAUUGAUUUGUGAAUGAAUGGAUGAAUGGACUCUUGCGGUCGCACUAGUGUGGAAUUCUCGGGUGUCAAGG
B7: ENSMUSG00000061578.1442|Ksr2 (ssRNA)
RNA: GGGAGUUCUACAGUCCGACGAUCGCUUCGAUAUCCGCAUGCUAAGGAAGGCAAGUAGGAUGGAUGGAUGAGUGAGUGGAUAGGUAGGUAUAUAAAUGGAUGGAUGGGUGAUGGAUGGGUAAAUGAAUGGAUAGGUAUGUGAAUGAAUGGAUGAUGGAUGAAUGGAUGGGUAGGUGGGUAGAUAGGUAUAUGAAUGAAUGGAUGAAUGGAUGGGUGAAUGGAUGGAUAGGUAUGUGAAUAAAUGGAUGGAUGGAUGGAUUGAUUUGUGAAUGAAUGGAUGAAUGGAUGGGUAGGUGGGUGGAUGCUCUUGCGGUCGCACUAGUGUGGAAUUCUCGGGUGUCAAGG
B8: ENSMUSG00000061578.1445|Ksr2 (ssRNA)
RNA: GGGAGUUCUACAGUCCGACGAUCGCUUCGAUAUCCGCAUGCUAGAUGGAUGAGUGAGUGGAUAGGUAGGUAUAUAAAUGGAUGGAUGGGUGAUGGAUGGGUAAAUGAAUGGAUAGGUAUGUGAAUGAAUGGAUGAUGGAUGAAUGGAUGGGUAGGUGGGUAGAUAGGUAUAUGAAUGAAUGGAUGAAUGGAUGGGUGAAUGGAUGGAUAGGUAUGUGAAUAAAUGGAUGGAUGGAUGGAUUGAUUUGUGAAUGAAUGGAUGAAUGGAUGGGUAGGUGGGUGGAUGCAUAGGCAAGUAGAUGAACUCUUGCGGUCGCACUAGUGUGGAAUUCUCGGGUGUCAAGG
B9: ENSMUSG00000061578.1444|Ksr2 (ssRNA)
RNA: GGGAGUUCUACAGUCCGACGAUCGCUUCGAUAUCCGCAUGCUAAGGAUGGAUGGAUGAGUGAGUGGAUAGGUAGGUAUAUAAAUGGAUGGAUGGGUGAUGGAUGGGUAAAUGAAUGGAUAGGUAUGUGAAUGAAUGGAUGAUGGAUGAAUGGAUGGGUAGGUGGGUAGAUAGGUAUAUGAAUGAAUGGAUGAAUGGAUGGGUGAAUGGAUGGAUAGGUAUGUGAAUAAAUGGAUGGAUGGAUGGAUUGAUUUGUGAAUGAAUGGAUGAAUGGAUGGGUAGGUGGGUGGAUGCAUAGGCAAGUACUCUUGCGGUCGCACUAGUGUGGAAUUCUCGGGUGUCAAGG
B10: ENSMUSG00000061578.1444|Ksr2|79:83;174:178 (ssRNA)
RNA: B9 RNA with G122C, U123A, A124U, U125A, G126C, G217C, U218A, A219U, U220A, G221C
B11: ENSMUSG00000061578.1443|Ksr2|85:89;180:184 (ssRNA)
RNA: GGGAGUUCUACAGUCCGACGAUCGCUUCGAUAUCCGCAUGCUAGCAAGUAGGAUGGAUGGAUGAGUGAGUGGAUAGGUAGGUAUAUAAAUGGAUGGAUGGGUGAUGGAUGGGUAAAUGAAUGGAUAGCAUACUGAAUGAAUGGAUGAUGGAUGAAUGGAUGGGUAGGUGGGUAGAUAGGUAUAUGAAUGAAUGGAUGAAUGGAUGGGUGAAUGGAUGGAUAGCAUACUGAAUAAAUGGAUGGAUGGAUGGAUUGAUUUGUGAAUGAAUGGAUGAAUGGAUGGGUAGGUGGGUGGAUGCAUAGGCUCUUGCGGUCGCACUAGUGUGGAAUUCUCGGGUGUCAAGG
B12: ENSMUSG00000061578.1451|Ksr2|37:41;132:136 (ssRNA)
RNA: GGGAGUUCUACAGUCCGACGAUCGCUUCGAUAUCCGCAUGCUAGAUGGAUGGGUGAUGGAUGGGUAAAUGAAUGGAUAGCAUACUGAAUGAAUGGAUGAUGGAUGAAUGGAUGGGUAGGUGGGUAGAUAGGUAUAUGAAUGAAUGGAUGAAUGGAUGGGUGAAUGGAUGGAUAGCAUACUGAAUAAAUGGAUGGAUGGAUGGAUUGAUUUGUGAAUGAAUGGAUGAAUGGAUGGGUAGGUGGGUGGAUGCAUAGGCAAGUAGAUGAAUGAAUAUGUGGGUAGAAGGGUGAGUGGGUGGAUGAACUCUUGCGGUCGCACUAGUGUGGAAUUCUCGGGUGUCAAGG
B13: ENSMUSG00000061578.1441|Ksr2 (ssRNA)
RNA: GGGAGUUCUACAGUCCGACGAUCGCUUCGAUAUCCGCAUGCUACCAAUCAGGAAGGCAAGUAGGAUGGAUGGAUGAGUGAGUGGAUAGGUAGGUAUAUAAAUGGAUGGAUGGGUGAUGGAUGGGUAAAUGAAUGGAUAGGUAUGUGAAUGAAUGGAUGAUGGAUGAAUGGAUGGGUAGGUGGGUAGAUAGGUAUAUGAAUGAAUGGAUGAAUGGAUGGGUGAAUGGAUGGAUAGGUAUGUGAAUAAAUGGAUGGAUGGAUGGAUUGAUUUGUGAAUGAAUGGAUGAAUGGAUGGGUAGGUGGGCUCUUGCGGUCGCACUAGUGUGGAAUUCUCGGGUGUCAAGG
B14: ENSMUSG00000061578.1440|Ksr2 (ssRNA)
RNA: GGGAGUUCUACAGUCCGACGAUCGCUUCGAUAUCCGCAUGCUAUAGAUGCCAAUCAGGAAGGCAAGUAGGAUGGAUGGAUGAGUGAGUGGAUAGGUAGGUAUAUAAAUGGAUGGAUGGGUGAUGGAUGGGUAAAUGAAUGGAUAGGUAUGUGAAUGAAUGGAUGAUGGAUGAAUGGAUGGGUAGGUGGGUAGAUAGGUAUAUGAAUGAAUGGAUGAAUGGAUGGGUGAAUGGAUGGAUAGGUAUGUGAAUAAAUGGAUGGAUGGAUGGAUUGAUUUGUGAAUGAAUGGAUGAAUGGAUGGGUACUCUUGCGGUCGCACUAGUGUGGAAUUCUCGGGUGUCAAGG
B15: ENSMUSG00000061578.1450|Ksr2 (ssRNA)
RNA: GGGAGUUCUACAGUCCGACGAUCGCUUCGAUAUCCGCAUGCUAUAAAUGGAUGGAUGGGUGAUGGAUGGGUAAAUGAAUGGAUAGGUAUGUGAAUGAAUGGAUGAUGGAUGAAUGGAUGGGUAGGUGGGUAGAUAGGUAUAUGAAUGAAUGGAUGAAUGGAUGGGUGAAUGGAUGGAUAGGUAUGUGAAUAAAUGGAUGGAUGGAUGGAUUGAUUUGUGAAUGAAUGGAUGAAUGGAUGGGUAGGUGGGUGGAUGCAUAGGCAAGUAGAUGAAUGAAUAUGUGGGUAGAAGGGUGAGUGGGUGCUCUUGCGGUCGCACUAGUGUGGAAUUCUCGGGUGUCAAGG
B16: ENSMUSG00000061578.1446|Ksr2 (ssRNA)
RNA: GGGAGUUCUACAGUCCGACGAUCGCUUCGAUAUCCGCAUGCUAUGAGUGAGUGGAUAGGUAGGUAUAUAAAUGGAUGGAUGGGUGAUGGAUGGGUAAAUGAAUGGAUAGGUAUGUGAAUGAAUGGAUGAUGGAUGAAUGGAUGGGUAGGUGGGUAGAUAGGUAUAUGAAUGAAUGGAUGAAUGGAUGGGUGAAUGGAUGGAUAGGUAUGUGAAUAAAUGGAUGGAUGGAUGGAUUGAUUUGUGAAUGAAUGGAUGAAUGGAUGGGUAGGUGGGUGGAUGCAUAGGCAAGUAGAUGAAUGAAUACUCUUGCGGUCGCACUAGUGUGGAAUUCUCGGGUGUCAAGG

Biological target: TDP-43 (Homo sapiens, UniProt Q13148 1-414)
Sequence (Q13148 whole entry): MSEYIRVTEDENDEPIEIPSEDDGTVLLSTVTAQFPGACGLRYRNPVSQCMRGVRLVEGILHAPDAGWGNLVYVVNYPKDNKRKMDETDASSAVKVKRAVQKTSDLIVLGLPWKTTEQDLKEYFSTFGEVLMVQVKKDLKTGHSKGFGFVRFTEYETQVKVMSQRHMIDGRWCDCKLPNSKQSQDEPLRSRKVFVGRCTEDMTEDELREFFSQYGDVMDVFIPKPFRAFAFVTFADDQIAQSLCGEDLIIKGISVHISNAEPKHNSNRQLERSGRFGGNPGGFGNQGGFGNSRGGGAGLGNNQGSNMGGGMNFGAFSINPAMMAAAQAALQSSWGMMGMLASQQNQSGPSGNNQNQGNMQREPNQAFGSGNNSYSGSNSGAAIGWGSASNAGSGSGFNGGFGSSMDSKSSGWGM
Experiment: RNA Bind-n-Seq with designed 260-mer pool; 25 mM Tris-HCl, 150 mM KCl, 3 mM MgCl2, BSA (printed 500 mg/mL), 20 units/mL SUPERase IN; pH not stated; 500 nM RNA pool, 1 h, 4 C; TDP-43 5, 50, 500 nM; high values mean tight binding
Settings: protein: recombinant; tags: SBP (GST cleaved off with PreScission; pGEX-GST-SBP)
Summary of the method: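 For each oligo, R gives binding as its mapped-read-normalized abundance after pulldown divided by its abundance in input. Bead-captured SBP-tagged TDP-43 (5, 50 or 500 nM) was incubated with 500 nM of an in vitro-transcribed 260-nt 3′ UTR oligo pool for 1 h at 4 °C in 25 mM Tris-HCl, 150 mM KCl, 3 mM MgCl2, BSA and SUPERase IN on streptavidin beads. Washed, biotin-eluted RNA was reverse transcribed, PCR-amplified and sequenced.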

Compared with B1, B2 is lower in binding signal: 2.93 R (bound/input frequency ratio) for the first, 0.604 R (bound/input frequency ratio) for the second.

First: B3
Second: B4
The binding signal of the first is higher: 0.759 R (bound/input frequency ratio) for the first, 0.272 R (bound/input frequency ratio) for the second.

Going from B5 to B6, the binding signal falls from 6.14 R (bound/input frequency ratio) to 6.02 R (bound/input frequency ratio).

Compared with B7, B8 is lower in binding signal: 7.5 R (bound/input frequency ratio) for the first, 4.8 R (bound/input frequency ratio) for the second.

Going from B9 to B10, the binding signal rises from 3.7 R (bound/input frequency ratio) to 5.84 R (bound/input frequency ratio).

Compared with B11, B12 is lower in binding signal: 6.75 R (bound/input frequency ratio) for the first, 5.32 R (bound/input frequency ratio) for the second.

First: B13
Second: B14
The binding signal of the first is lower: 5.22 R (bound/input frequency ratio) for the first, 11.5 R (bound/input frequency ratio) for the second.

Compared with B15, B16 is higher in binding signal: 4.15 R (bound/input frequency ratio) for the first, 11 R (bound/input frequency ratio) for the second.
